SMILES strings stand for the structures. The panel holds about 83,000 compounds, 20% with a hit somewhere; the sample as a whole holds those more often.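 Activity criterion: percent growth below 10, measured after cells in 96-well plates were exposed to a single compound concentration for 48 hours.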 Unmarked numbers belong to inactive results. Active and inactive are the calls of the source.

Assay in all cases: NCI-60 one-dose screen, 48 h (100 = growth as untreated, 0 = no growth, -100 = all killed)
Holding throughout (details): 10 µM

For assay [1], the system named is NCI-H23 lung.
In assay [2] the test system is NCI-H226 lung.
Assay [3] concerns NCI-H322M lung.
The subject of assay [4] is HOP-62 NSCLC.
For assay [5], the system named is NCI-H460 lung.
Assay [6] deals with HOP-92 NSCLC.
Assay [7] has as its system NCI-H522 lung.
Assay [8] has as its system A549/ATCC NSCLC.
Assay [9] has as its system 786-0 renal.
For assay [10], the system named is COLO 205 colon.

In the case of `CC(=O)Nc1ccc(-c2cn(-c3cccc(C(=O)Nc4cc(CN5CCOCC5)cc(C(F)(F)F)c4)c3)nn2)cn1`, the growth in assay [1] was -92.6% (active); in assay [2], -74% (active); in [3] it was -94.3% (active); in [4], -64.1% (active); in [5], -65.3% (active); in [6], -77.5% (active). The values for the growth in assay [7], in assay [8] and in [9] were -53.2% (active), -74.7% (active) and -86% (active), respectively.
As to `CN(C)c1nc(NCCNS(=O)(=O)c2ccc(C(=O)/C=C/c3ccccc3)cc2)nc(Nc2ccc(F)cc2)n1`, the growth is 28.8% in assay [1]; 27.8% in assay [2]; 44.1% in assay [3]; 61.1% in assay [4]; 14.9% in assay [5]; -12.1% (active) in assay [6]. Moreover, the growth is 61.6% in [7], 45.4% in [8] and -20.6% (active) in [9].
`COc1ccsc1/C=N/NC(=O)c1[nH]c2ccc(Br)cc2c1-c1ccccc1`: the growth in [1] was 9.07% (active); in assay [2], 17.2%; in assay [3], 34.3%; in assay [4], 26.3%; in [5] it was 0.114% (active); in assay [6] it was -5.64% (active). For the same molecule, the figures for the growth in assay [7], in assay [8] and in assay [9] were -34.4% (active), 11.7% and 1.8% (active), respectively.
`CS(=O)(=O)Nc1ccc(-c2ccc3c(c2)ncn3-c2ccc(NC(=O)Nc3ccc(Br)cc3)cc2)cc1`: the growth in [1] was 3.9% (active); in [2], 9.71% (active); in [3] it was 15.3%; in assay [4] it was -3.22% (active); in assay [5] it was 2.98% (active); in assay [6], 26.8%. For the same molecule, the growth is -23.4% (active) in assay [7], 12.1% in assay [8] and -13.6% (active) in assay [9].
Consider `COc1cccc(-c2nn(-c3ccccc3)cc2-c2ccnc(NCCCNC(=O)Nc3ccc(F)cc3)c2)c1`, for which the growth in assay [1] was 17%; in assay [2], 16.4%; in assay [3], 43.7%; in [4], 7.43% (active); in [5] it was 15.2%; in assay [6], -25% (active). In addition, the growth in assay [7] is -3.16% (active); in [8], 15.1%; in assay [9], -11.3% (active).
As to `O=C(c1ccc(Cl)cc1)C1[C@H](c2ccccc2Br)[C@@H](c2ccccc2)NC12C(=O)Nc1ccccc12` (stereo partly drawn), the growth in assay [1] is 6.15% (active); in assay [2] it was 21.9%; in assay [3] it was 42.1%; in assay [4] it was 43.6%; in assay [5], 0.679% (active); in [6], 14%. The growth in assay [7] was -3.71% (active); in assay [8] it was 20.4%; in assay [9] it was 16.3%.
As to `OCc1[nH]nc2cc(Nc3ncc4ccc(Br)c(OC5CCC(O)CC5)c4n3)ccc12` (stereo not drawn), the growth in assay [1] is -88.8% (active); in assay [2] it was -2.72% (active); in assay [3] it was -17.9% (active); in assay [4], 0.469% (active); in assay [5] it was 2.31% (active); in assay [6], 20.9%. Moreover, the growth is -31.2% (active) in assay [7], 4.04% (active) in assay [8] and -26% (active) in assay [9].
`CN(CCF)c1ccc(/C=C/C(=O)c2ccc(N)cc2O)cc1`: the growth is 93.2% in [1]; 93.8% in [2]; 78.8% in [3]; 106% in assay [4]; 71.9% in assay [5]; 94% in assay [6]. For the same molecule, the growth was 67.5% in [7], 68.8% in [8] and 90.5% in assay [9].
On to `CC1(C)CC[C@]2(C(=O)Nc3ccccc3)CC[C@]3(C)C(=CC[C@@H]4[C@@]5(C)CC[C@H](N)C(C)(C)[C@@H]5CC[C@]43C)[C@H]2C1`, for which the growth in assay [1] is 68.8%; in assay [2], 88.3%; in assay [3], 105%; in assay [4] it was 103%; in assay [5], -30.2% (active); in [6] it was 70.2%. Further, the growth is 82.9% in assay [7], 74.4% in [8] and 65.3% in assay [9].
On to `COc1ccc2[nH]cc(/C=N/Nc3ccc(Br)cn3)c2c1`, for which the growth in assay [1] is 36.6%; in assay [2], 40%; in assay [3] it was 43.8%; in assay [4] it was 45.8%; in [5], 16.2%; in assay [6], -24.5% (active). The results for the growth in assay [7], in assay [8] and in assay [9] were 38.5%, 23% and -3.93% (active), respectively.
For `CCOC(=O)C1=C(N)N(c2ccc(Cl)cc2)C2=C(C(=O)CC(C)(C)C2)C1c1ccc(N2CCOCC2)cc1` (stereo not drawn), the growth in assay [1] is 105%; in assay [2] it was 93.6%; in [3], 95.4%; in assay [4], 118%; in assay [5], 94%; in [6] it was 92.9%. Besides, the growth in [7] was 89.3%; in assay [8], 90%; in assay [9] it was 89.4%; in [10], 99.8%.
Take `CCOc1ccc(/C=N/NC(=O)Cn2nc(Cc3ccccc3)c3onc(C)c3c2=O)cc1`: the growth in [1] is 37.4%; in assay [2] it was -19.3% (active); in assay [3] it was 50.5%; in assay [4], -39.3% (active); in assay [5], 16.7%; in assay [6] it was -45.9% (active). For the same molecule, the growth in assay [7] is 11.4%; in assay [8], 11.6%; in assay [9] it was -51.9% (active).
Turning to `Cc1cc(C)nc(/N=C(\N)Nc2ccc(S(=O)(=O)Nc3nc(C)cc(C)n3)cc2)n1`, the growth was 104% in assay [1]; 102% in [2]; 106% in assay [3]; 104% in [4]; 116% in [5]; 117% in [6]. Besides, the growth was 98.4% in [7], 106% in assay [8] and 111% in assay [9].

Source of the values: PubChem BioAssay (NCI).
